“And” between values parts separate entries of the source, which are not always exact repeats. Equal entries are not always repeated. Records with an inconclusive call do not appear. Entries that show only a call come without a potency. The source made the active and inactive calls. Calls come from the whole dose curve; as a rule, active = well fitted curve in the direction sought with a large enough effect; inconclusive = small, poorly fitted or top-dose-only effect, or another doubt; inactive = no such curve, though single readings can be large; an effect the other way counts as inactive or inconclusive.
Columns and labels:
[1] = target: Cellular tumor antigen p53 (Homo sapiens) (UniProt P04637); experiment: Primary qHTS for small molecule compounds that upregulate eGFP-tagged delta133p53alpha (in N-terminal) cells. (AID 2060322); details: NCI-H358 eGFP-delta133p53alpha fluorescence, 24 h; activation: hits give high values; note: nearly all actives have a fitted effect of over 75% in size; note: potency is the fitted concentration of half-maximal effect; for activation: series mostly up to about 56 µM
Cellular tumor antigen p53 (Homo sapiens), sequence (P04637 whole entry, looked up): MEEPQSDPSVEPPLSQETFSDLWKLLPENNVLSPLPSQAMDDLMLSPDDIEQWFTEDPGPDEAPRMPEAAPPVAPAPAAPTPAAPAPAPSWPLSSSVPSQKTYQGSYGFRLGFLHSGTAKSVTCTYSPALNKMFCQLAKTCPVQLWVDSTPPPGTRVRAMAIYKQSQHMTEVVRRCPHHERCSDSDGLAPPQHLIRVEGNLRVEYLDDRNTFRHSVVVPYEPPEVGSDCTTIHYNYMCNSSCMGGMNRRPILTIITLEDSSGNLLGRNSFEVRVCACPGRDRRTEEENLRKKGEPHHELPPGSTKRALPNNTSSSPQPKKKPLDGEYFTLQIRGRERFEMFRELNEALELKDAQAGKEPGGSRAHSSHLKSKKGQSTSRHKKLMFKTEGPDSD
In short: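 NCI-H358 cells pre-induced 24 h with 10 ng/ml doxycycline to express N-terminal eGFP-delta133p53alpha, then dosed 24 h at 37C without doxycycline; fixed, Hoechst-stained, GFP intensity by laser scanning cytometry, normalized to DMSO (0%) and 57.5 uM 5-azacytidine (100%).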

[2] = target: Aldehyde dehydrogenase, mitochondrial (Homo sapiens) (UniProt P05091); experiment: qHTS for Inhibitors of the Aldehyde Dehydrogenase Family (ALDH2) Primary screen (AID 2061308); note: nearly all actives have a fitted effect of over 55% in size
[3] = target: Retinaldehyde dehydrogenase 3 (Homo sapiens) (UniProt P47895); experiment: qHTS for Inhibitors of the Aldehyde Dehydrogenase Family (ALDH1A3) Validation screen (AID 2061312); note: nearly all actives have a fitted effect of over 45% in size
[4] = target: Retinaldehyde dehydrogenase 3 (Homo sapiens) (UniProt P47895); experiment: qHTS for Inhibitors of the Aldehyde Dehydrogenase Family (ALDH1A3) Primary screen (AID 2061315)
[5] = BET inhibitor-based combinations targeting novel dependencies in MECOM-rearranged (r) AML: SET-2 cell line (AID 2202231); details: SET-2 AML cells viability, CellTiter-Glo luminescence, 48 h; viability: hits give low values, concentration not given here; note: nearly all actives have a fitted effect of over 35% in size; note: potency is the fitted concentration of half-maximal effect
In short: (§1)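 Each compound was tested at eleven concentrations on cells seeded at 500/well. After two days' incubation, ATP-based luminescence reported viability; responses relative to DMSO and blank wells yielded AUC and cell-line-centred Z-AUC.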

[6] = BET inhibitor-based combinations targeting novel dependencies in MECOM-rearranged (r) AML: OCI-AML3 cell line (AID 2202232); details: Potency: OCI-AML3 viability; note: nearly all actives have a fitted effect of over 35% in size; note: potency is the fitted concentration of half-maximal effect; for viability (% of control): series mostly up to about 46 µM
In short: as §1

[7] = BET inhibitor-based combinations targeting novel dependencies in MECOM-rearranged (r) AML: MV-4-11 cell line (AID 2202233); note: nearly all actives have a fitted effect of over 45% in size; note: potency is the fitted concentration of half-maximal effect
In short: (§2)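 First, 500 cells per well were seeded; next, drugs were pinned as 11-point doses; then plates sat 48 hr in the incubator; finally CellTiter-Glo was added and luminescence read, with AUC and Z-AUC computed.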

[8] = BET inhibitor-based combinations targeting novel dependencies in MECOM-rearranged (r) AML: HNT-34 cell line (AID 2202234); note: nearly all actives have a fitted effect of over 35% in size; note: potency is the fitted concentration of half-maximal effect
In short: as §2

[9] = BET inhibitor-based combinations targeting novel dependencies in MECOM-rearranged (r) AML: AML-191 cell line (AID 2202236; note: nearly all actives have a fitted effect of over 35% in size; note: potency is the fitted concentration of half-maximal effect)
In short: as §1

[10] = BET inhibitor-based combinations targeting novel dependencies in MECOM-rearranged (r) AML: AML-194 cell line (AID 2202237; note: nearly all actives have a fitted effect of over 40% in size; note: potency is the fitted concentration of half-maximal effect)
In short: as §1

[11] = BET inhibitor-based combinations targeting novel dependencies in MECOM-rearranged (r) AML: UCSD-AML1 cell line (AID 2202235); note: nearly all actives have a fitted effect of over 40% in size; note: potency is the fitted concentration of half-maximal effect; for viability (% of control): series mostly up to about 46 µM
In short: as §2

SMILES | activation [1] | Potency [2] | Potency [3] | Potency [4] | viability [5] | Potency [6] | Potency [7] | Potency [8] | Potency [9] | Potency [10] | Potency [1] | Potency [5] | Potency [11] | viability (% of control) [6] | viability, % of control [7] | viability (% of control) [8] | viability (% of control) [9] | viability (% of control) [10]
CC1COC2(CCN(c3nc(=O)c4cc(C(F)(F)F)cc([N+](=O)[O-])c4s3)CC2)O1 (stereo unspecified) | -5.81% (inactive) and -10.5% (inactive) | inactive | inactive | inactive | 104% (inactive) | inactive | inactive | inactive | inactive | inactive |  |  |  |  |  |  |  | 
Nc1ncnc2c1c(-c1cnc3[nH]ccc3c1)nn2C1CCCC1 |  | inactive | inactive | inactive |  | 4.17 µM (active) | 1.66 µM (active) | 0.417 µM (active) | 2.95 µM (active) | 1.86 µM (active) | 26.9 µM (active) | 3.72 µM (active) | 372 nM (active) |  |  |  |  | 
O=P(O)(O)C(O)(Cc1cccnc1)P(=O)(O)O | 20.9% (inactive) and -4.4% (inactive) and 7.64% (inactive) | inactive | inactive | inactive | 110% (inactive) | inactive | inactive | inactive | inactive | inactive |  |  | inactive |  |  |  |  | 
CCOCc1nc2c(N)nc3ccccc3c2n1CC(C)(C)O | 4.77% (inactive) | inactive | inactive | inactive | 108% (inactive) | inactive | inactive | inactive | inactive | inactive |  |  | inactive |  |  |  |  | 
CC(C)N(C[C@H]1O[C@@H](n2cnc3c(N)ncnc32)[C@H](O)[C@@H]1O)C1CC(CCc2nc3ccc(C(C)(C)C)cc3[nH]2)C1 (stereo partly specified) | 15.8% (inactive) and 10% (inactive) | inactive | inactive | inactive | 125% (inactive) | inactive | 6.61 µM (active) | inactive | inactive | inactive |  |  | inactive |  |  |  |  | 
CCCCNc1ncc2c(-c3ccc(CN4CCN(C)CC4)cc3)cn(C3CCC(O)CC3)c2n1 (stereo unspecified) |  | inactive | inactive | inactive |  | 6.61 µM (active) and 4.68 µM (active) | 59 nM (active) and 93.4 nM (active) |  | 833 nM (active) and 1.18 µM (active) | 742 nM (active) and 1.05 µM (active) | 21.3 µM (active) | 14.8 µM (active) and 11.8 µM (active) | 4.17 µM (active) and 3.32 µM (active) |  |  |  |  | 
CCCCNc1ncc(-c2ccc(CN3CCOCC3)cn2)c(NC2CCC(O)CC2)n1 (stereo unspecified) | -4.77% (inactive) | inactive | inactive | inactive | 114% (inactive) | 1.15 µM (active) | 0.144 µM (active) |  |  |  |  |  | 8110 nM (active) |  |  |  |  | 
Cn1c(CNc2ccc(C(=N)N)cc2)nc2cc(C(=O)N(CCC(=O)O)c3ccccn3)ccc21 | 22.7% (inactive) and -0.477% (inactive) | inactive | inactive | inactive | 116% (inactive) |  |  |  |  |  |  |  |  | 119% [at 0.315 µM] (inactive) | 133% [at 0.315 µM] (inactive) | 104% [at 0.315 µM] (inactive) | 101% [at 0.315 µM] (inactive) | 118% [at 0.315 µM] (inactive)
NCC(=O)Nc1ccc(-n2nc(C(F)(F)F)cc2-c2ccc3c(ccc4ccccc43)c2)cc1 | -7.41% (inactive) | inactive | inactive | inactive |  | 18.6 µM (active) | 4.68 µM (active) |  | 16.6 µM (active) |  |  | 11.8 µM (active) | inactive |  |  |  |  | 
CC(C)OC(=O)C1=CN(C(=O)c2ccc(F)c(F)c2)CC(C)(C)c2c1[nH]c1ccccc21 | -3.85% (inactive) and 0.955% (inactive) | inactive | inactive | inactive | 109% (inactive) | inactive | inactive | inactive |  | inactive |  |  | inactive |  |  |  |  | 
NC(=O)Nc1cc(-c2cccc(F)c2)sc1C(=O)N[C@H]1CCCNC1 |  | inactive | inactive | inactive |  | 0.468 µM (active) | 0.0021 µM (active) | 0.468 µM (active) |  | 0.372 µM (active) | 8.49 µM (active) | 0.934 µM (active) | 296 nM (active) |  |  |  |  | 
Cc1[nH]c(/C=C2\C(=O)Nc3ccc(S(=O)(=O)N(C)c4cccc(Cl)c4)cc32)c(C)c1C(=O)N1CCN(C)CC1 | -19.1% (inactive) | inactive | inactive | inactive |  | 10.5 µM (active) | 4.68 µM (active) | 16.6 µM (active) | 7.42 µM (active) | 7.42 µM (active) |  | 20.9 µM (active) |  |  |  |  |  | 
OC(c1ccc(-c2ccc(CN3CCN(Cc4ccncc4)CC3)cc2)c(F)c1)(C(F)(F)F)C(F)(F)F | -11% (inactive) | inactive | inactive | inactive | 101% (inactive) |  | 8.33 µM (active) | inactive | 9.34 µM (active) | inactive |  |  | inactive |  |  |  |  | 
C[C@]12CC[C@H](O)CC1=CCC1C2CC[C@]2(C)C(n3cnc4ccccc43)=CCC12 (stereo partly specified) | 20.1% (inactive) and 28.6% (inactive) | inactive | inactive | inactive | 118% (inactive) | inactive |  | inactive | 18.6 µM (active) | inactive |  |  | inactive |  |  |  |  | 
